# Source: PubChem BioAssay
# Hits are enriched below; roughly 13% of the tested compounds scored in any of these assays.
# JMJD2E inh: qHTS Assay for Inhibitors of Human Jumonji Domain Containing 2E (JMJD2E) | JMJD2E catalytic domain, FDH-coupled NADH fluorescence (FDH is formaldehyde dehydrogenase) | Potency, µM (top dose mostly 57.1 µM), most hits filed as inhibitors | actives 1.6% (n = 230,000) | AID 2147, 2009; active = well fitted inhibition curve with a large enough effect, not every such curve was filed as active; inconclusive = small, poorly fitted or top-dose-only effect, or another doubt; inactive = no such curve, though single readings can be large or run the other way; note: nearly all actives have a fitted effect of over 50% in size
# Target sequence (B2RXH2 1-337 limits assumed): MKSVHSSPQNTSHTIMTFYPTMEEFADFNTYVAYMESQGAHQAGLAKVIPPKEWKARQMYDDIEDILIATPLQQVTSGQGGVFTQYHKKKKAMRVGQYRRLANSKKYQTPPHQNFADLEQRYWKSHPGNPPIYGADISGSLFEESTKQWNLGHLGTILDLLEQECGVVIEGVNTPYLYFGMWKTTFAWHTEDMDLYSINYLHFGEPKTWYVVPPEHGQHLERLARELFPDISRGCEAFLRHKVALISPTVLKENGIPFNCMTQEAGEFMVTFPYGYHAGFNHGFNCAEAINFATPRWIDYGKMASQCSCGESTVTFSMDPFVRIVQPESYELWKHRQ
# G9a inh: qHTS Assay for Inhibitors of Histone Lysine Methyltransferase G9a | G9a H3K9 monomethylation, AlphaScreen, 2 h | Potency, µM (top dose mostly 102 µM), hits mostly inhibitors | actives 8.8% (n = 350,000) | AID 504332, 2011; note: nearly all actives have a fitted effect of over 75% in size
# Target sequence (Q96KQ7 913-1193 limits assumed): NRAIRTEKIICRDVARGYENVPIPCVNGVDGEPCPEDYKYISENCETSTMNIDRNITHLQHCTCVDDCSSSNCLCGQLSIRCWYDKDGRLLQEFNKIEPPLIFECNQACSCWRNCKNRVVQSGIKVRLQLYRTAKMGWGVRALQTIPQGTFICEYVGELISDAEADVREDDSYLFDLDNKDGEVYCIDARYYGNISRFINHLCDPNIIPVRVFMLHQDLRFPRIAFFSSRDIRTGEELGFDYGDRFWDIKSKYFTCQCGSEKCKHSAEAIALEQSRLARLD
#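 Readings reflect AlphaScreen signal from monomethyl-H3K9 antibody detection. HMT at 20 nM; substrate b-H3K9 500 nM; cofactor SAM 20 uM; 2 h RT reaction; compounds tested as titrations in qHTS with 15 min preincubation.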
# miR-21 reporter: qHTS Assay for Modulators of miRNAs and/orActivators of miR-21; HeLa miR-21 FLuc reporter, luciferase, 48 h; Potency, µM (highest dose often 38.3 µM), hits mostly activators; 340,000 tested, under 10 active;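 note: miR-21 action dims this reporter so a rising signal means less miR-21 action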
#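 Luminescence from a firefly luciferase reporter carrying a miR-21 binding site downstream, stably expressed under a CMV promoter in HeLa cells that make miR-21 endogenously, reports miRNA modulation after 48 h compound exposure up to approximately 40uM final.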
# Lamin A splicing: qHTS Assay for Modulators of Lamin A Splicing; actives 0.01% (n = 200,000); HeLa LMNA splicing GFP/RFP minigene ratio, 48 h; AID 1487, 2009; Potency, µM (titrated, usually from 46.1 µM), usual class: inhibitors; active = well fitted inhibition curve with a large enough effect in the signal ratio, with a control signal flat, not every such curve was filed as active; inconclusive = small, poorly fitted or top-dose-only effect, or effect the other way, or a change in a side signal; the % refers to the signal ratio
#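 Read-out is the ratio of GFP to DsRed2 object intensity, acquired by 488 nm laser-scanning cytometry on HeLa lamin A-EGFP minigene reporter cells. Compound incubation 48 hrs at 37 °C in Opti-MEM with 2% FBS; DMSO 0.5% final.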
# Sfp inh: qHTS Assay for Inhibitors of Bacillus subtilis Sfp phosphopantetheinyl transferase (PPTase); Potency, µM, usual class: inhibitors; actives 3.5% (n = 310,000); Biochemical Sfp PPTase activity, qHTS;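 note: the enzyme is Sfp with the accession as filed and its product quenches rhodamine fluorescence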
#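 Reaction rates are the 30-min fluorescence difference (ex 525, em 598 nm) in wells containing 15 nM Sfp, 5 uM rhodamine-CoA and 12.5 uM BHQ-2-YbbR at pH 7.6 with 10 mM MgCl2.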
# ALDH1A1 block: qHTS Assay for Inhibitors of Aldehyde Dehydrogenase 1 (ALDH1A1); Aldehyde dehydrogenase 1A1 (Homo sapiens), P00352; Purified ALDH1A1, NADH fluorescence, propionaldehyde substrate; Potency, µM (top dose mostly 75.3 µM), most hits filed as inhibitors; actives 7.3% (n = 220,000); active = well fitted inhibition curve with a large enough effect, not every such curve was filed as active; inconclusive = small, poorly fitted or top-dose-only effect, or another doubt; inactive = no such curve, though single readings can be large or run the other way
# Numbers stand for hits; n = inactive; u = inconclusive; x = not tested or not shown; [ ] = another dose, or the depositor's remark. Unless noted, calls come from the whole dose curve; as a rule, active = well fitted curve in the direction sought with a large enough effect; inconclusive = small, poorly fitted or top-dose-only effect, or another doubt; inactive = no such curve, though single readings can be large; an effect the other way counts as inactive or inconclusive.
SMILES,JMJD2E inh,G9a inh,miR-21 reporter,Lamin A splicing,Sfp inh,ALDH1A1 block
Cc1ccc(/C(O)=C2\C(=O)C(=O)N(C)C2c2ccc([N+](=O)[O-])cc2)cc1 (stereo not drawn),x,n[0.501 µM],n,x,n,x
CCOC(=O)C(C)Sc1nc2c(c(=O)[nH]c(=O)n2C)n1Cc1ccc(Cl)cc1 (stereo not drawn),n,11µM,n,n,u,18µM
NS(=O)(=O)c1ccc(NC(=S)N2CCc3ccccc32)cc1,x,x,n,x,n,x
COc1ccc(Oc2c(O)c3ccccc3n(C)c2=O)cc1,u,45µM,n,n,u,u
O=C(Nc1ccc(N2CCN(C(=O)c3ccc(Cl)cc3)CC2)cc1)c1ccc2c(c1)OCCO2,u,79.4µM,n,u,n,u
COc1ccc(-n2ncc3c(=O)n(CC(=O)N(C(C)C)C(C)C)cnc32)cc1,x,n,n,x,n,x
Cc1sc2nc(C3CC3)nc(N3CCN(C(=O)c4ccc(Cl)cc4)CC3)c2c1C,x,45µM,n,x,n,x
CCN(CC(=O)NCc1ccc(Cl)cc1)C(=O)/C=C/c1ccccc1,x,n,n,x,n,x
Cc1ccc(C(=O)Nc2ccc3nc(SCC(=O)N4CCCc5ccccc54)sc3c2)cc1,x,n,n,u,x,x
C/C=C/c1ccc(OCCCNC)c(OC)c1,u,16µM,n,n,n,28µM
c1cc[n+](CCC[n+]2ccccc2)cc1,x,11µM,n,x,n,x
CCN1/C(=C/C=C/C=C/c2sc3ccccc3[n+]2CC)Sc2ccccc21,22µM,28µM,u,u,45µM,u
CC(C)CN(CC(C)C)C1=N/C(=C\c2ccco2)C(=O)N1c1ccccc1,u,u,n,n,32µM,13µM
CCOC(=O)CCCn1nc(C)n2c(cc3sccc32)c1=O,n,n,n,n,n,n
COc1ccc(CCNC(=O)Cn2ncc3c(=O)oc4ccccc4c32)c(OC)c1,x,u,n,x,x,x
O=C(Nc1cccc(S(=O)(=O)NC2=NCCC2)c1)c1cc(-c2ccco2)nc2ccccc12,u,40µM,n,x,n,u
CC(C)(C)NC(=O)CSc1nnc(-c2ccccn2)n1Cc1ccccc1,n,n[12.7 µM],n,x,n,x
COc1cccc(CN2CCSCC2)c1,u,40µM,n,n,n,u
O=C(C1CCCN(c2nnc(-n3cccc3)s2)C1)N1CCN(c2ccccc2)CC1 (stereo not drawn),n,50µM,n,n,n,u
CN(C)CCN(C)Cc1ccc2c(c1)Cc1ccccc1-2,n,n,n,n,n,11µM
CNCCOc1ccccc1OC(C)C,u,18µM,n,u,n,n
CC(CC12CC3CC(CC(C3)C1)C2)NCc1ccccc1O (stereo not drawn),x,n[0.501 µM],n,x,n,x
O=C(NCCN1CCCC1)c1ccc(Br)cc1,x,n[0.501 µM],n,x,n,x
COc1ccc(/C=C/C(=O)C(C(N)=O)=C2SCCS2)cc1,n,n,n,u,n,n
Cc1c(C(=O)N2CCCC2)oc2c1-c1nn(CC(=O)NC(C)c3ccccc3)cc1CC2 (stereo not drawn),x,n,n,x,x,x
SMILES,JMJD2E inh,G9a inh,miR-21 reporter,Lamin A splicing,Sfp inh,ALDH1A1 block
O=c1c(-c2ccco2)[n+]([O-])c2ccccc2n1OCc1c(F)cccc1F,n,x,n,x,50µM,x
N=C(N)N1CCc2ccccc21,n,n,n,x,n,x
O=C(NC(=S)Nc1cccc(S(=O)(=O)NC2=NCCC2)c1)c1cc(-c2ccco2)nc2ccccc12,u,40µM,n,n,u,u
COc1ccccc1NC(=O)c1cc2c(=O)oc3ccc(C)cc3c2s1,x,0.71µM,n,x,x,x
COc1ccc(NC(=O)c2ccc3[nH]c(C)cc(=O)c3c2)cc1,x,n,n,x,x,x
O=C(/C=C/c1cccs1)Nc1sc2c(c1C(=O)O)CCCC2,x,50µM,u,x,n,x
CCOC(=O)c1c(C2COc3ccccc3O2)csc1NC(=O)c1ccccc1 (stereo not drawn),u,n[12.7 µM],n,n,n,u
Cc1nn(-c2ccccc2)c(Cl)c1C(=O)Nc1nnc(C2CCCC2)s1,n,n,n,u,u,2.8µM
Clc1ccccc1N1CCN(Cc2ccco2)CC1,x,x,n,x,n,x
CCC1CCc2sc(C(=O)OCC(=O)N(CCOC)c3c(N)n(Cc4ccccc4)c(=O)[nH]c3=O)cc2C1 (stereo not drawn),x,28µM,x,x,x,x
CCOc1ccc(S(=O)(=O)N(C(=O)c2ccco2)c2cc3sc(=O)oc3c3ccccc23)cc1,15.8µM,1.41µM,n,n,5.62µM,u
CCOC(=O)c1c(-n2c(C)cc(C=O)c2C)sc2c1CCCC2,n,u,n,n,u,u
CCC1OC(=O)C(C)[C@@H](O[C@H]2C[C@@](C)(OC)C(O)C(C)O2)C(C)[C@@H](O[C@@H]2OC(C)CC(N(C)C)C2O)[C@@](C)(O)CC(C)CN(C)C(C)C(O)[C@]1(C)O (stereo partly drawn),n,n[2.33 µM],x,x,n,n
COc1cccc(Cc2n[nH]c(=S)n2Cc2ccco2)c1,n,7.94µM,n,x,n,x
CCOc1ccc(Nc2nc(Cc3nnc(SCC(=O)O)o3)cs2)cc1,u,50µM,n,n,45µM,u
CC(=O)C1=C(O)C(=O)N(CCN2CCOCC2)C1c1ccccc1 (stereo not drawn),u,u,n,n,n,25.1µM
CN(C)S(=O)(=O)c1ccc(Cl)c(NC(=O)COC(=O)c2ccc(O)cc2)c1,n,n,n,n,n,u
COc1cccc(OC)c1NC(=O)CN1CCC(NC(=O)c2cccc(F)c2)CC1,n,n,n,n,n,40µM
COC(=O)C(c1ccccc1Cl)N1CCc2sccc2C1 (stereo not drawn),n,n,x,u,n,n
COCCN(C(=O)COC(=O)CC1CCCCC1)c1c(N)n(Cc2ccccc2)c(=O)[nH]c1=O,x,n,n,x,n,x
CCCCNC(=O)NS(=O)(=O)c1ccc(NC(=O)CCC(=O)c2cccs2)cc1,x,n[2.33 µM],n,x,n,x
